Source: PubChem BioAssay (National Center for Advancing Translational Sciences (NCATS))
Only some compounds are listed: those with a hit (about 19% of all), similar ones and a draw of the others.
HT1080 IDH1KD tx – kills HT-1080 cells with IDH1 knockdown | HT-1080 IDH1 knockdown viability, ATP luminescence, 48 h | Potency, µM (top dose mostly 46.1 µM), without a hit: at the highest dose activity, negative = toxicity, usual class: cytotoxic | 360,000 tested, 2% active | AID 686971;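 also: 0% = DMSO wells and -100% = cell-free medium wells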
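Assay cells: HT-1080 with IDH1 knockdown, 750 per well, RPMI/5% FBS. Exposure: 48 h at 37 °C following 2 h pre-incubation. Read: CellTiter-Glo luminescence; fitted concentration-response, curve class assigned.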
TDP1 cell CPT – growth inhibition of DT40 Tdp1-/-;hTDP1 cells with camptothecin (screen for TDP1 inhibitors). chicken DT40 Tdp1-/-;hTDP1 cells + 20 nM CPT, ATP luminescence, 48 h. Potency, µM (highest dose often 46.2 µM), inactives show at the highest dose activity change, negative = growth inhibition, most hits filed as inhibitors. 420,000 tested, 12% active. AID 686979; also: nearly all actives have a fitted effect of over 55% in size
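Cell growth measured by CellTiter-Glo luminescence after a minimum 48 h, 37 C compound exposure with 20 nM CPT in Tdp1-knockout DT40 cells stably expressing hTDP1, seeded 400/well; qHTS titration format.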
TDP1 cell noCPT – qHTS for Inhibitors of human tyrosyl-DNA phosphodiesterase 1 (TDP1): qHTS in cells in absence of CPT; DT40 Tdp1-/- hTDP1 cells, no CPT, ATP luminescence, 48 h; Potency, µM (highest dose often 46.2 µM), inactives show at the top dose activity change, negative = growth inhibition, most hits filed as inhibitors; 420,000 tested, 15% active; AID 686978, 2013; also: nearly all actives have a fitted effect of over 55% in size
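Cells were dispensed at 400 per well, compounds added by pin tool, plates incubated ≥48 hr at 37 °C, then CellTiter-Glo added for 30 min at room temperature before luminescence reading. Line: DT40 Tdp1-/- complemented with hTDP1; camptothecin omitted.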
KB-V1 MDR tox – kills drug-selected multidrug resistant KB-V1 cells; KB-V1 MDR cells viability, CellTiter-Glo, 72 h; Potency, µM (series often up to 46.1 µM), most hits filed as cytotoxic; 400,000 tested, 3.4% active; also: nearly all actives have a fitted effect of over 60% in size
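KB-V1 MDR subline cells in DMEM (phenol-red free, 10% FBS) exposed to compounds in qHTS concentration series for 72 h at 37 degrees C. Viability read by CellTiter-Glo luminescence; concentration-effect curves fitted after normalization and correction.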
HT1080-NT tox – kills 2HG-producing HT-1080-NT fibrosarcoma cells. HT-1080-NT fibrosarcoma viability, CellTiter-Glo ATP luminescence, 48 h. Potency, µM (titrated, usually from 46.1 µM), without a hit: at the highest dose activity, negative = less viability, usual class: cytotoxic. 360,000 tested, 1.6% active;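 also: NT is the 2HG producing partner of a matched IDH1 knockdown line; 0% = DMSO-treated cells and -100% = media-only wells without cells; nearly all actives have a fitted effect of over 55% in size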
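Toxicity toward the 2HG-producing NT line was scored as %Activity, normalised to DMSO and no-cell wells, from CellTiter-Glo luminescence after 48 hours' treatment.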
KB-3-1 tox – KB-3-1 parental cell cytotoxicity | 400,000 tested, 1.4% active | KB-3-1 viability, CellTiter-Glo ATP luminescence, 72 h | Potency, µM (top dose mostly 46.1 µM), most hits filed as cytotoxic | AID 1347075; also: nearly all actives have a fitted effect of over 60% in size
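Multi-concentration cytotoxicity screen in KB-3-1 cells grown in DMEM lacking phenol red with 10% FBS. After 72 h at 37 °C with compound, ATP-dependent luminescence was recorded.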
Active calls of the source: *; i = inactive; ? = inconclusive; / = no result given; ! = a repeat was not active. Calls follow the shape of the dose curve; as a rule, active = well fitted curve in the direction sought with a large enough effect; inconclusive = small, poorly fitted or top-dose-only effect, or another doubt; inactive = no such curve, though single readings can be large; an effect the other way counts as inactive or inconclusive. Unless noted, % is scaled to controls: 0 for no effect and ±100 for the full control effect; potency is read from the fitted curve at half-maximal effect.

SMILES	HT1080 IDH1KD tx	TDP1 cell CPT	TDP1 cell noCPT	KB-V1 MDR tox	HT1080-NT tox	KB-3-1 tox
Cc1ccc(S(=O)(=O)NC(=O)C2(C)CCN2C(=O)c2ccccc2)cc1 (configuration not stated)	8%	0%	-10%	i	12%	i
Cc1c(CN(C)C)c2c(n1Cc1ccccc1)C(=O)c1ccccc1-2	16µM*	?	?	?	23µM*	?
COC(=O)N/N=C(\C)c1ccc(OC(F)F)cc1	15%	18%	3%	?	13%	i
COc1ccc2c(C)c(Cc3ccccc3)c(=O)oc2c1OC	6%	?	?	?	10%	i
CC1=C(CC(=O)O)c2cc(F)ccc2/C1=C\c1ccc(S(C)=O)cc1 (configuration not stated)	-2%	12µM*!	?	i	10%	i
Clc1ccc(OCc2cn3ccccc3n2)c2ncccc12	-1%	15µM*	16µM*	i	-2%	i
CCCCOc1ncnc2c1[nH]c1ccc(OCC)cc12	22%	-18%	-18%	?	?	i
Cc1ccc(CNc2nc(NCC3CC3)nc3ccsc23)c(C)c1	16µM*	9.2µM*	10µM*	?	15µM*	i
Cc1ccc2c(c1)COc1c3ccc(C(=O)NC(C)C)cc3nn1-2	1%	?	10µM*	i	0%	i
COC(=O)c1ccc2nc(-c3cccc(Cl)c3)c(Cc3ccccc3OC)n2c1	-29%	16µM*	23µM*	?	-26%	i
COc1ccc([C@H]2CC(=O)C=C(c3ccc(Br)c4ccccc34)C2)cc1	0%	-4%	-2%	i	-6%	i
Cn1cc(-c2coc3c(C(=O)NCc4cccnc4)cccc23)cn1	-1%	?	23µM*	i	1%	i
COCCNC(=O)C1Cc2c(ccc3ccccc23)O1 (configuration not stated)	13%	2%	-7%	i	16%	i
COc1ccccc1NC(=O)CC1SC(=N)N(c2ccccc2)C1=O (configuration not stated)	-15%	-17%	?	?	-1%	i
CCOc1ccc(-n2c(SCC(=O)N3CCCc4ccccc43)nc3c([nH]c4ccccc43)c2=O)cc1	/	-24%	-13%	?	/	i
Cc1cc(C)c(S(=O)(=O)/N=C2\C=C(Nc3ccc(C(=O)O)cc3)C(=O)c3ccccc32)c(C)c1	4.1µM*	3.7µM*	3.7µM*	i	8.2µM*	?
O=C(CN1CCN(S(=O)(=O)c2cc(Cl)ccc2Cl)CC1)Nc1cccc(F)c1	/	?	?	i	/	i
Cc1cc(C)c(C#N)c(SCC(=O)c2ccccc2)n1	-4%	16µM*	-46%	i	-5%	i
CCOC(=O)COc1c(OC)cc(Cl)cc1C1Nc2ccccc2C(=O)N1c1ccccc1 (configuration not stated)	-4%	-27%	-26%	i	1%	i
COCCNC(=O)C(=O)NCC(c1cccnc1)N1CCN(c2ccccc2)CC1 (configuration not stated)	/	1%	-20%	i	/	i
Cc1ccc(CN2c3ccccc3-c3nc(SCC(=O)NCCc4ccccc4)ncc3S2(=O)=O)cc1	/	?	?	i	/	i
Cc1ccc2nc(-c3ccc(C)c(NC(=O)COc4ccc(Cl)cc4)c3)oc2c1	/	?	?	i	/	i
Cn1c(=O)[nH]c(=O)c2c1nc(Br)n2CC(O)COc1ccc(Cl)cc1 (configuration not stated)	?	?	-52%	i	?	?
COc1ccc(S(=O)(=O)N(CC(=O)NC(C)c2ccccc2)c2ccc(C)cc2)cc1OC (configuration not stated)	/	?	5.8µM*	?	/	i
COc1ccc(-c2nc3ccc(Cl)cn3c2Cc2ccc(C)cc2)cc1OC	?	?	?	i	?	i
SMILES	HT1080 IDH1KD tx	TDP1 cell CPT	TDP1 cell noCPT	KB-V1 MDR tox	HT1080-NT tox	KB-3-1 tox
CCOc1ccc(-c2cc(C(=O)N3CCN(c4ccc(C)cc4)C(C)C3)c3ccccc3n2)cc1 (configuration not stated)	/	21µM*	23µM*	i	/	i
Cc1cc(-c2ccccc2)nc(N(C)C)c1S(C)(=O)=O	6%	?	?	i	13%	i
CCOC(=O)c1cccc(NC(=O)NCc2cccn2Cc2ccccc2)c1	/	?	?	i	/	i
Cc1cc(C)c(C(=O)N2CCCC(CNC(=O)C3(c4ccc(Cl)cc4)CC3)C2)c(=O)[nH]1 (configuration not stated)	2%	4%	4%	i	13%	i
Oc1ccc(CCNc2ncnc3ccc(Cl)cc23)cc1	?	2.6µM*	2.3µM*	?	-24%	i
CNc1nc(-c2c(C)noc2C)nc2ccccc12	/	2%	-1%	/	/	/
CC(C)(C)NC(=S)NNC(=O)c1cccc(Br)c1	-1%	5.8µM*	6.5µM*	16µM*	5%	?
COc1cccc(/C=N/NC(=O)CNC(=O)C2COc3ccccc3O2)c1O (configuration not stated)	?	5.8µM*	3.7µM*	i	?	?
CCCCNC(=O)C[C@@H]1C[C@@]2(C(=O)OC)CCCCC=C2N(Cc2ccc3c(c2)OCO3)C1=O	2%	?	?	?	-4%	i
CO[C@H]1C=CO[C@@]2(C)Oc3c(C)c(O)c4c(O)c(c5c(nc6cc(C)ccn65)c4c3C2=O)NC(=O)/C(C)=C\C=C[C@H](C)[C@H](O)[C@@H](C)[C@@H](O)[C@@H](C)[C@H](OC(C)=O)[C@@H]1C	/	?	13µM*	/	/	/
N#C/C(=C/c1ccc(N2CCCCCC2)o1)c1ccc(F)cc1	9.2µM*	5.2µM*	4.6µM*	?	?	?
CCN(CC)c1ccc(/C=C2/SC(=O)N(C(C)C)C2=O)o1	?	-91%	2.3µM*	i	13µM*	?
CCN(CC)CCNC(=O)c1ccc(NC(=O)c2ccc(COc3ccccc3)cc2)cc1	?	23µM*	-5%	i	-10%	?
